Shiga inhibitor – inhibitors of Shiga toxin in Vero cells; Vero cells, Shiga toxin protein synthesis inhibition reporter; inhibition, % at 38.7 µM; 290,000 tested, 9.2% active; AID 2315; in the data active = inhibition mostly above about 28%, no sharp cut-off; inactive = mostly below about 43%
Pf growth 48h – inhibits P. falciparum growth in the first generation, 48 h; P. falciparum luciferase growth in erythrocytes, 48 h; Potency, µM (titrated, usually from 28.7 µM), hits mostly inhibitors; 310,000 tested, 5.9% active; AID 504832
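Here the parasites carry a stable luciferase gene and grow inside erythrocytes in Albumax-based RPMI medium with compound for one erythrocytic cycle. Activity is scored as loss of luminescent signal.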
CHX counter – counter-screen for Shiga toxin inhibitors: cycloheximide protein synthesis inhibition. 300,000 tested, 12% active. AID 2314. cell reporter, cycloheximide protein synthesis inhibition counterscreen. max response, %; in the data active = max response mostly above about 13%, no sharp cut-off; inactive = mostly below about 14%; also: read at 38.3 µM for the half of the compounds with a filed dose
Pf growth 96h – inhibits malaria parasite growth, 96 h. P. falciparum luciferase reporter growth, 96 h. Potency, µM (titrated, usually from 28.7 µM), hits mostly inhibitors. 320,000 tested, 6.9% active. AID 504834
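Parasite growth measured via integrated firefly luciferase reporter in P. falciparum. Infected erythrocytes at 2% hematocrit, 0.05% parasitemia final were treated 96 hours at 37 C under 5% CO2, and luminescence was read.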
Each line names hits and unclear results; the compound was inactive in the other large screens. Only some compounds are listed: those with a hit (about 21% of all), similar ones and a draw of the others. Unless noted, calls follow the shape of the dose curve; as a rule, active = well fitted inhibition curve with a large enough effect; inconclusive = small, poorly fitted or top-dose-only effect, or another doubt; inactive = no such curve, though single readings can be large or run the other way.

CCc1cc2c3c(c1)C1(C(=O)N3C(C)(C)CC2C)C(C#N)=C(N)N2C(=C1C#N)Nc1ccccc12 (stereo not drawn)	Pf growth 48h 9.3µM
Oc1ccc(N=Nc2cccc(Cl)c2)cc1C=Nc1ccc(N2CCOCC2)cc1	Pf growth 48h inconclusive
CO/N=C(/C(=O)N[C@@H]1C(=O)N2C(C(=O)O)=C(CSc3cnns3)CS[C@H]12)c1csc(N)n1	none (no result: Shiga inhibitor, CHX counter)
S=C(Nc1ccc(Br)cc1)NC1CCCCC1	Shiga inhibitor 67.2, CHX counter 51.5
O=C(NCC1CCCN1S(=O)(=O)c1cccs1)C(=O)Nc1ccccc1Cl (stereo not drawn)	Pf growth 48h inconclusive (no result: Shiga inhibitor, CHX counter)
C=CCn1c(SCC(=O)NC2CC2)nnc1-c1cccc(OC)c1	none
COc1cc(-c2ccc(NC(=O)c3ccc(C)cc3)c(OC)c2)ccc1NC(=O)c1ccc(C)cc1	none
NS(=O)(=O)c1ccc(NCC2COc3ccccc3O2)c([N+](=O)[O-])c1 (stereo not drawn)	CHX counter 16
COc1ccc(O)c(C(=O)c2cnn(-c3ccc(Cl)cc3)c2)c1	Shiga inhibitor 40, Pf growth 48h inconclusive, Pf growth 96h inconclusive
Cc1ccc(C(C)C)c(OCC(=O)NC(=S)Nc2ccccc2N2CCOCC2)c1	none
COc1ccc(CN(C)C(=O)c2ccc(NC(=O)CC3SC(N4CCCC4)=NC3=O)cc2)c(OC)c1OC (stereo not drawn)	Pf growth 48h inconclusive, Pf growth 96h 5.9µM (no result: Shiga inhibitor, CHX counter)
O=C(CCn1nc(-c2ccc(Cl)cc2)ccc1=O)N1CCN(c2ccccc2)CC1	Pf growth 48h inconclusive
Brc1ccc(OCCN2CCOCC2)cc1	Shiga inhibitor 23, Pf growth 96h inconclusive
CCOC(=O)C1=C(C)N=C2SC(C)C(=O)N2C1c1cccc(F)c1 (stereo not drawn)	Pf growth 96h inconclusive (no result: Pf growth 48h)
COc1ccc([C@H]2CC(=O)C=C(c3ccc(Cl)c(Cl)c3)C2)cc1	none (no result: Shiga inhibitor, CHX counter)
NS(=O)(=O)c1ccc(CCNC(=O)C2CCCN2S(=O)(=O)c2cccc3nsnc23)cc1 (stereo not drawn)	Pf growth 96h inconclusive
Cc1cc(C(=O)Nc2ccc3[nH]ccc3c2)no1	Shiga inhibitor 74, CHX counter 46
NC(=O)c1sc2nc3c(cc2c1N)CCC3	Shiga inhibitor 48, CHX counter 22
CNC(=S)N1N=C(c2ccc(C)cc2)CC1c1ccc(N(C)C)cc1 (stereo not drawn)	Pf growth 48h inconclusive, CHX counter 43, Pf growth 96h inconclusive
O=C(Nc1ccc(S(=O)(=O)N2CCOCC2)cc1)c1cccnc1	Pf growth 48h inconclusive
CC1CCCN(CCCNS(=O)(=O)c2cc(Br)cc3c2N(C(=O)C2CC2)CC3)C1 (stereo not drawn)	none
Cc1cccc(C)c1NC(=O)COC(=O)c1ccc2[nH]c3c(c2c1)CCCC3	none
Cc1ccccc1NC(=S)/C(=C(\[O-])c1ccc(C)c([N+](=O)[O-])c1)[n+]1ccccc1	none
CCOc1cc2c(cc1/C=C1/NC(=O)N(CC(=O)OC)C1=O)OCO2	Pf growth 96h inconclusive
O=C(CN(c1ccccc1)S(=O)(=O)c1ccc(Cl)cc1)Nc1cccnc1	none
COc1ccc(-c2c3c(nc4sc(C(=O)Nc5cc(C)on5)c(N)c24)CCC3)cc1	Pf growth 48h 4.1µM
COCC1CCCCN1Cc1cn[nH]c1-c1ccc2cc(OC)ccc2c1 (stereo not drawn)	Shiga inhibitor 31.6, CHX counter 19.3
COc1cc(C(=O)Nc2ccccc2N2CCOCC2)ccc1OCc1c(C)noc1C	Pf growth 96h inconclusive
COc1ccc(OC)c(C2=NOC(C(=O)Nc3ccc4c(c3)OCCO4)C2)c1 (stereo not drawn)	none
O=C(O)C1CCCC[C@H]1C(=O)Nc1ncc([N+](=O)[O-])s1 (stereo partly drawn)	none (no result: Shiga inhibitor, CHX counter)
Nc1ccc(-c2nnn(Cc3ccccc3F)n2)cc1	Shiga inhibitor 55, CHX counter 32, Pf growth 96h inconclusive
O=C(O)c1ccc(-c2cccc([N+](=O)[O-])c2)o1	none
CCCN(CC1CC1)C(=S)NC(=O)c1cc(Br)ccc1Cl	Pf growth 48h 13.1µM, Pf growth 96h inconclusive (no result: Shiga inhibitor, CHX counter)
CC(=O)NCCOc1cccc2cccnc12	none (no result: Pf growth 96h)
O=C(N1CCCC1)C12CC3CC(CC(C3)C1)C2	Pf growth 48h 12µM
Cc1ccc(N(CC(=O)NC2CCCCC2)C(=O)CNC(=O)c2ccco2)c(C)c1	Pf growth 48h inconclusive
CCC[C@@H](CN[C@@H](CNC)C(C)C)NCCCCc1ccccc1	Pf growth 48h inconclusive, Pf growth 96h 12µM
COc1ccc(Cl)cc1N(CC(=O)NCC(C)C)S(=O)(=O)c1ccc(C)c([N+](=O)[O-])c1	Pf growth 96h 9.28µM
CCOc1ccc(-n2nc3c(Cl)nnc(C)c3c2C)cc1	Pf growth 48h 0.33µM, Pf growth 96h 0.52µM
O=C1CCCCC/C1=N/Nc1ccc(OCc2ccccc2)cc1	CHX counter 12.0
O=C(NCCn1cccn1)c1ccc(OC2CCN(CCc3ccccc3)CC2)cc1	Shiga inhibitor 28.7, CHX counter 14.2

Screening data from PubChem.
